Sampled rows, rich in hits. Any-hit rate of the full collection: about 2.9%.
EBV LMP1 NFkB: Epstein-Barr LMP1 NF-kappaB reporter inhibition; LMP1-induced NF-kappaB luciferase reporter cells, luminescence; inhibition, % at 12.5 µM; 0.69% of 350,000 active; AID 504558; in the data active = inhibition above about 41%;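 also: 0% = neutral control wells and 100% = reference inhibitor control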
KKLEB tox: CF airway cell cytotoxicity counter-screen; KKLEB CF airway cells viability, ATPlite luminescence, overnight; stronger effect = lower value; cells stimulated with P. aeruginosa culture filtrate; activity change (cytotoxicity), % at 5 µM; 0.36% of 360,000 active;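 active = corrected activity change at or below -50% at 5 µM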
Peg3 prom inh-1: Peg3 promoter activity inhibition | inhibition, % at 20 µM | AID 588405 | HeLa PEG-Prom luciferase reporter, luminescence, overnight | 1.7% of 360,000 active;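 active = inhibition of at least 50% at 20 µM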
HIF-2a block: inhibitors of HIF-2a; inhibition, % at 18.8 µM; AID 624352; 0.72% of 360,000 active; 786-0 RCC cells HIF-2a reporter, luciferase luminescence, overnight;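 active = inhibition of the luminescence signal of 40% or more relative to plate controls, in a single-dose primary screen at 18.75 µM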
CF NFkB block: blocks PAF-induced NF-kB reporter in cystic fibrosis cells | KKLEB NF-kB-GFP reporter, GFP fluorescence overnight | inhibition, % at 5 µM | 0.86% of 360,000 active;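 active = at least 50% inhibition at 5 µM, scaled per plate between neutral and stimulator controls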;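 also: PAF is a Pseudomonas aeruginosa culture filtrate used as stimulus; plate controls were PAF-stimulated DMSO wells for no effect and unstimulated DMSO wells for full effect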
Shn3 inh set2: reduces Shn3 3'UTR luciferase signal in osteoblasts | Clone20 osteoblast Shn3 3'UTR firefly luciferase, 24 h | inhibition, % at 12.5 µM | 0.52% of 360,000 active;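 active = mean inhibition of at least 75% with every replicate also reaching 75%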;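 also: 0% = median of neutral control wells and 100% = pilot-screen positive control compound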
Peg3 prom inh-2: Peg3 promoter inhibition confirmation; shares compounds with Peg3 prom inh-1; HeLa PEG-Prom luciferase reporter, luminescence, overnight; inhibition, % at 20 µM; 84% of 1,300 active; AID 602417;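 active = at 20 µM dose, 40% or more inhibition averaged across four replicates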
Active calls of the source: *; x = no result shown.

SMILES | EBV LMP1 NFkB | KKLEB tox | Peg3 prom inh-1 | HIF-2a block | CF NFkB block | Shn3 inh set2 | Peg3 prom inh-2
CC(OC(=O)c1ccccc1NCCO)C(=O)NCC(=O)Nc1ccc(F)c(F)c1F (stereo unspecified) | -2 | -14 | 24 | -4 | 13 | -8 | x
NS(=O)(=O)c1ccc(CCN=Cc2ccccc2O)cc1 | 5 | 9 | -7 | 8 | 4 | 4 | x
COc1ccc(C2c3ccc(O)cc3Oc3ncn(Cc4ccco4)c(=N)c32)cc1OC (stereo unspecified) | 0 | -21 | 12 | 20 | 8 | -4 | x
O=C1NC(Cc2ccc(O)cc2)c2nc3cc(F)c(F)cc3c(=O)n2-c2cc3ccccc3cc21 (stereo unspecified) | -2 | 2 | 47 | -3 | -6 | 51 | x
CC(=O)OCCNc1cc(SCc2ccco2)c2nonc2c1[N+](=O)[O-] | 3 | 13 | 52* | 8 | 28 | -22 | 69*
COC(=O)C(CO)NC(=O)C(C)NC(=O)CNC(=O)OCc1ccccc1 (stereo unspecified) | -6 | 11 | 4 | 14 | -15 | -13 | x
NC1=C(Br)C(=O)c2ncccc2C1=O | 70* | -64* | 102* | 83* | 79* | 97* | 99*
O=C1NC(Cc2ccc(O)cc2)c2nc3ccc(F)cc3c(=O)n2-c2cc3ccccc3cc21 (stereo unspecified) | -2 | -17 | 54* | -29 | -3 | 13 | 60*
Cc1cc(C)c(CN2CCN(C(=O)Cn3ccc(N)nc3=O)CC2)c(C)c1 | -4 | 0 | 1 | 9 | -3 | -6 | x
COCOCCn1cc(CN2CCS(=O)(=O)N(Cc3ccc(-c4ccc(Cl)c(Cl)c4)cc3)C(C(C)C)C2=O)nn1 (stereo unspecified) | -2 | -7 | 61* | -50 | 8 | 91* | 46*
CC(C)N(C(=O)CSc1nnc(Cc2csc(Nc3ccccc3)n2)o1)C(C)C | 1 | 6 | 11 | 14 | -14 | 8 | x
CC(C)(C)S(=O)N1Cc2cc(C(=O)NCc3ccc(Oc4ccccc4)cc3)nc(-c3cccc(-c4cc5ccccc5o4)c3)c2[C@@H]1CCO (stereo partly specified) | x | -10 | 80* | -3 | -1 | -49 | 22
O=C(c1cc(-c2cccs2)nn1-c1ccccc1)N1CCN(S(=O)(=O)c2ccccc2)CC1 | 0 | -20 | 57* | 6 | 21 | 21 | 57*
Cc1ccc(C)c(OCC(O)CN2CCC(CN3C(=O)c4cccc5cccc(c45)C3=O)CC2)c1 (stereo unspecified) | 17 | -18 | 99* | 8 | 7 | 69 | 97*
COC(=O)CSc1ccccc1C(=O)OC | -7 | 7 | -1 | 0 | -2 | -22 | x
CCn1c(/C=C2\C(=O)Nc3ccccc32)nc2ccccc2c1=O | -2 | -17 | 52* | 12 | 9 | -10 | 35
N#Cc1c(-c2ccccc2)c(C#N)c2nc3ccccc3n2c1N | 10 | 6 | 33 | 6 | 4 | 47 | x
Cn1nccc1C(=O)N1CCC(Cc2ccccc2)CC1 | 5 | 12 | 25 | 31 | 12 | 2 | x
O=C(CCSCc1ccccc1Cl)N1CCN(c2cccc(Cl)c2)CC1 | -4 | -20 | 10 | -38 | 9 | -19 | x
COc1ccc(/C=C2/CCCC(CN(C)C)C2=O)cc1 (stereo unspecified) | -34 | 2 | 98* | 14 | -20 | 1 | 99*
CC(=O)c1ccc(NC(=O)CSc2nc(Nc3ccccc3)nc(N3CCOCC3)n2)cc1 | -1 | -16 | 2 | 25 | 16 | 9 | x
CCOC(=O)C1CCN(c2cc3c(cc2NC(=O)c2ccccc2OCC)n(C)c(=O)n3C)CC1 | 4 | -3 | 51* | 9 | 19 | 15 | 45*
CCCCn1c(N)c(N(CC(C)C)C(=O)c2cc(Br)c(Br)s2)c(=O)[nH]c1=O | 4 | -6 | 81* | -3 | 15 | 6 | 41*
O=C(C[C@H]1C[C@H](C(=O)N2CCCCC2)[C@@]2(CCc3ccccc3)c3[nH]c4ccc(Cl)cc4c3CCN2C1=O)NCCc1ccccn1 | 20 | 2 | 69* | 7 | 35 | 33 | 88*
CCCC(C(=O)Nc1nccs1)c1ccccc1 (stereo unspecified) | -5 | 9 | 0 | 7 | -5 | -8 | x
SMILES | EBV LMP1 NFkB | KKLEB tox | Peg3 prom inh-1 | HIF-2a block | CF NFkB block | Shn3 inh set2 | Peg3 prom inh-2
C=CCn1c(SCC(=O)c2[nH]c(C)c(C(=O)OC)c2C)nc2scc(-c3ccc(OC)c(OC)c3)c2c1=O | 3 | -40 | 10 | 12 | 24 | 84 | x
COc1ccc(-c2sc3ccccc3c2C#Cc2cncn2C)cc1 | -8 | 0 | 52* | 22 | 17 | 3 | 33
COc1ccc(-c2nc(NC(=O)c3n[nH]c(=O)c4ccccc34)sc2C)cc1 | 12 | 8 | 60* | 3 | 4 | 9 | 48*
CCOc1cc(N2CCOCC2)c(OCC)cc1NC(=O)COc1ncnc2ccccc12 | 0 | 3 | 14 | 22 | 0 | 1 | x
O=C1NC(Cc2ccccc2)c2nc3ccccc3c(=O)n2-c2cc3ccccc3cc21 (stereo unspecified) | -3 | -5 | 37 | 21 | 5 | 11 | x
COc1nnc(-c2ccc(N3CCCCC3)c(NC(=O)COc3ccccc3)c2)c2ccccc12 | -3 | -1 | 7 | 10 | -5 | 4 | x
Cc1ccc(-c2cc(C(=O)Nc3nccs3)c3ccccc3n2)c(C)c1 | 5 | -6 | 91* | 10 | -36 | 13 | 61*
COc1cccc(/C=N/NC(=O)c2ccc(-c3ccccc3)cc2)c1O | 57* | 2 | 55* | 12 | 2 | 91* | 69*
COc1ccc(-c2cc(C(=O)Nc3ccccc3N3CCOCC3)c3ccccc3n2)cc1OC | 22 | -11 | 58* | -4 | 18 | 21 | 62*
Cc1ccc2sc(N(CCCN(C)C)C(=O)c3ccc(S(=O)(=O)N4CCc5ccccc5C4)cc3)nc2c1C | -20 | -47 | 59* | 27 | -15 | 38 | 57*
O=S(=O)(N[C@H]1C[C@@H](NS(=O)(=O)OCC(Cl)(Cl)Cl)C2CCCCC21)OCC(Cl)(Cl)Cl (stereo partly specified) | 9 | 11 | 61* | -26 | 9 | 36 | 84*
COc1cccc(NC(=O)CN(C)C(=O)c2cc(-c3ccc(F)cc3)nc3ccccc23)c1 | 15 | -19 | 63* | -8 | 1 | 13 | 73*
Cc1cccc(N2CCN(C(=O)c3nn(C)c4c3CS(=O)(=O)c3ccccc3-4)CC2C)c1 (stereo unspecified) | 7 | 0 | 28 | 5 | -3 | 5 | x
N/C(=N\OC(=O)c1ccccc1)C(Cc1ccccc1)C(=O)NOC(=O)c1ccccc1 (stereo unspecified) | -40 | -17 | 99* | -40 | 9 | 17 | 99*
COc1cc(NC(=O)CSc2nc3c(c(=O)n(C)c(=O)n3C)n2C)cc(OC)c1 | -3 | 8 | -1 | 1 | -11 | 12 | x

Compound activity deposited in PubChem BioAssay by several laboratories.
